Screening data (PubChem BioAssay)
TDP-43 yeast inh: qHTS of TDP-43 Inhibitors; TDP-43 expressing yeast growth rescue, BacTiter-Glo, 24 h; Potency, µM (top dose mostly 46.1 µM), for the others: at the highest dose growth rescue (activation), usual class: activators; actives 1.8% (n = 410,000); AID 652104, 2013; also: potency is read from the fitted curve at half-maximal effect; % of control where 0% means no effect; nearly all actives have a fitted effect of over 50% in size
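Luminescence from BacTiter-Glo reports growth of TDP-43-expressing yeast after 24 hr at 30 deg C with compound. Cells were raffinose-pregrown to mid-log, then seeded in galactose medium at OD600=0.02.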
mIDH1 inhibitor: qHTS for Inhibitors of mutant isocitrate dehydrogenase 1 (IDH1): qHTS. Isocitrate dehydrogenase [NADP] cytoplasmic (Homo sapiens), O75874. IDH1-R132H enzyme, NADPH consumption, diaphorase/resazurin fluorescence. Potency, µM (top dose mostly 76.6 µM), without a hit: top-dose activity change, negative = inhibition, actives largely listed as inhibitors. actives 0.093% (n = 390,000). AID 602179, 2012; also: potency is read from the fitted curve at half-maximal effect; % is scaled to controls: 0 for no effect and ±100 for the full control effect; nearly all actives have a fitted effect of over 65% in size
Target sequence (O75874 whole entry R132H, stated change not applied): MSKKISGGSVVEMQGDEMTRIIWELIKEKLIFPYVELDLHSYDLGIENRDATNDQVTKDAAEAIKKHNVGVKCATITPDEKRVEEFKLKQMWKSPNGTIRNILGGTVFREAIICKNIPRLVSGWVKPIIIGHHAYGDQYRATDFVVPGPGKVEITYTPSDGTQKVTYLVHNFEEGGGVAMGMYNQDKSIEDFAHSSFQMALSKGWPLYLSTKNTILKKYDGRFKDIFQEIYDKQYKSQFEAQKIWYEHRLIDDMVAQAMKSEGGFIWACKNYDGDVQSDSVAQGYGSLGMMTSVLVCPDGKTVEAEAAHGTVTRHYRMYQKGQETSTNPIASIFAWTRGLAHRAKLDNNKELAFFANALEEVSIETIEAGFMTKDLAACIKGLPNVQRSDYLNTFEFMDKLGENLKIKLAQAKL
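IDH1-R132H (0.5 ug/mL dispensed) in pH 7.5 Tris buffer was preincubated 30 min with compound, then given a substrate mix of 0.016 mM NADPH and 2 mM alpha-KG for 80 min at room temperature; remaining NADPH was read by diaphorase/resazurin fluorescence.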
FUS suppressor: qHTS for Suppressors of FUS Proteinopathy: Primary screen using FUS-linked yeast assay. S. cerevisiae FUS-expressing, growth rescue, OD600, 24 h. Potency, µM (doses to about 76.6 µM), most hits filed as activators. actives 0.24% (n = 390,000). AID 1347120, 2019;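 also: potency is read from the fitted curve at half-maximal effect; plate controls were DMSO vehicle for no effect and reference control for full effect; nearly all actives have a fitted effect of over 55% in size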
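Yeast expressing FUS under galactose induction, OD 0.005 in 2% galactose medium; compounds in a dilution series, 24 h at 30C. Growth rescue by absorbance at 600 nm; CP55940 positive control, DMSO negative.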
LDHA block: qHTS assay for inhibitors of human lactate dehydrogenase. L-lactate dehydrogenase A chain (Homo sapiens), P00338. purified LDHA, NADH/diaphorase-resazurin fluorescence; active compounds read low. activity change, % (values are at about 110 or 230 µM). actives 0.15% (n = 480,000). AID 1347041, 2019; in the data active = activity change below about -30%; inconclusive = mostly about -25% to -30%;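 also: plate controls were DMSO wells for no effect and wells without enzyme for full effect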
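Human LDH5 (2 nM) was incubated with 0.06 mM NADH and 0.2 mM pyruvate for 5 min at room temperature in Tris pH 7.4. Remaining NADH was coupled through diaphorase/resazurin, and resorufin fluorescence was read at 0 and 20 min.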
aSyn yeast inh: qHTS of alpha-syn Inhibitors; Potency, µM (doses to about 46.1 µM), for inactives: at the top dose growth rescue (activation), most hits filed as activators; Yeast expressing alpha-synuclein, growth rescue, BacTiter-Glo, 24 h; AID 652106, 2013; actives 0.14% (n = 370,000); also: potency is read from the fitted curve at half-maximal effect; % of control where 0% means no effect; nearly all actives have a fitted effect of over 65% in size
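Rescue of yeast growth: cells expressing toxic alpha-synuclein, induced in galactose at OD600 0.02, incubated with compound 24 h at 30 C. ATP luminescence quantified growth; inhibitors of toxicity appear as activators.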
Abeta rescue: qHTS for compounds that reverse cellular toxicity of Amyloid beta (A-beta) peptide in yeast: Primary Screen; yeast expressing A-beta42, growth rescue, OD600, 48 h; response scale: 0% DMSO, 100% iron-clioquinol control; Potency, µM (titrated, usually from 46.1 µM), hits mostly activators; actives 0.063% (n = 410,000); AID 1347071, 2019; also: potency is read from the fitted curve at half-maximal effect; nearly all actives have a fitted effect of over 55% in size
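Yeast A-beta toxicity model in growth medium with pinned compounds, 48 h at 30 C; growth read as absorbance at 600 nm. Normalized to FeCl3/clioquinol equimolar mix (positive) and DMSO (negative).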
* marks the source's active call; other numbers are inactive results; i = inactive; ? = inconclusive; · = no result shown; ! = not confirmed by another sample. A selection: hits, their analogues and other compounds. The true share with any hit is near 2%. Unless noted, calls follow the shape of the dose curve; as a rule, active = well fitted curve in the direction sought with a large enough effect; inconclusive = small, poorly fitted or top-dose-only effect, or another doubt; inactive = no such curve, though single readings can be large; an effect the other way counts as inactive or inconclusive.

SMILES	TDP-43 yeast inh	mIDH1 inhibitor	FUS suppressor	LDHA block	aSyn yeast inh	Abeta rescue
COc1ccc(CN2CCC(C(O)(c3ccccc3)c3ccccc3)CC2)c(OC)c1	·	·	·	-3.5	·	·
O=C(NC1CCCc2ccccc21)c1cc2c(Cl)nc3ccccc3c2s1 (configuration not stated)	·	·	·	4.0	·	·
O=C(O)/C=C/c1cc(Br)c(-c2ccc(Cl)cc2Cl)o1	·	·	·	3.3	·	·
Nc1ccccc1C#Cc1ccccc1	20.0%	-3.5%	i	1.2	-2.8%	i
COc1cc2c(-c3cc(F)cc(F)c3)c(-c3ccsc3)oc(=O)c2cc1OC	0.0%	-3.6%	i	-14.2	-8.7%	i
O=S(=O)(NCc1csc(Br)c1)c1ccc(Br)s1	·	·	·	-11.6	·	·
O=c1[nH]c(S)nc2sc3c(c12)CCCC3	-4.8%	2.1%	i	-10.2	-4.5%	i
Cc1ccc(C)c(S(=O)(=O)N2CCN(C(=O)Cc3sc(C)nc3-c3ccc(F)cc3)CC2)c1	18.0%	2.9%	·	0.3	15.8µM*	i
N/C(=N\OC(=O)c1ccc2ccccc2c1)c1cccc([N+](=O)[O-])c1	22.4µM*	-2.4%	i	-7.9	-34.3%	i
O=C(CSc1nnc(COc2ccccc2Cl)o1)NC(=O)NC1CCCC1	2.7%	1.9%	?	-0.9	17.8µM*	i
COc1ccc(/C=N/NC(=O)c2ccoc2C)cc1COc1ccc(Cl)cc1	14.1µM*	1.8%	?	-2.3	15.0%	?
CCOc1ccc(NC(=O)N2CCOc3ccccc32)cc1	11.2µM*	-9.9%	i	4.9	·	i
CCn1c(SCc2ccc(F)cc2)nc2c(c1=O)SCC2	17.8µM*	15.2%	i	-7.9	-0.3%	i
O=C(O)c1ccc2nc(-c3ccc(-c4ccccc4)cc3)c(-c3ccc(-c4ccccc4)cc3)nc2c1	·	·	·	7.0	·	·
CCN(C(=S)Nc1ccc(C(C)=O)cc1)C1CCCCC1	22.4µM*	0.7%	i	-9.1	14.0%	i
O=[N+]([O-])c1ccc(CNc2cccc(F)c2)s1	11.2µM*	-0.9%	i	-5.7	19.0%	?
N/C(Cc1ccc([N+](=O)[O-])cc1)=N\OC(=O)c1cccc(Br)c1	-93.3%	-3.6%	i	-0.8	-72.6%	i
O=C(c1cccc(Cl)c1)N1CCC(c2nc3ccccc3o2)CC1	12.6µM*	5.3%	i	2.9	·	i
CN(C(=O)c1cnc(N2CCN(c3ncccn3)CC2)c2ccccc12)c1ccc(Cl)cc1	10µM*	13.7%	i	-2.7	11.0%	?
COc1ccc(S(=O)(=O)N2CCOCC2)cc1	·	·	·	0.9	0.0%	·
CC(C)c1ccc(/C=C2\Oc3cc(OS(C)(=O)=O)ccc3C2=O)cc1	·	·	·	6.8	·	·
C=CCn1c(NCCCOC)nc2c1c(=O)[nH]c(=O)n2C	·	·	·	-34.5*	·	·
COc1ccc(/C=C/C(=O)N2CCN(S(=O)(=O)c3ccccc3)CC2)cc1OC	11.6%	0.3%	i	2.5	5.0%	i
Cc1cc(N2CCN(c3cccc(C)c3C)CC2)n2cnnc2n1	22.4µM*	0.8%	i	-6.6	·	i
COc1ccccc1Oc1ncnc2sccc12	?	8.9%	i	-9.2	-5.1%	i
SMILES	TDP-43 yeast inh	mIDH1 inhibitor	FUS suppressor	LDHA block	aSyn yeast inh	Abeta rescue
Cc1ccc(N(C)C(=O)c2cc(-c3ccco3)nc3ccccc23)cc1	·	·	·	3.9	·	·
NC(=O)N\N=C/C=C/C=C/c1ccc(F)cc1	20.6%	2.3%	i	-3.2	1.0%	i
O=C(Nc1ccccc1C(=O)OCC(=O)N1CCc2ccccc21)c1ccc([N+](=O)[O-])cc1Cl	·	·	·	3.7	·	·
Cc1ccc(CCNS(=O)(=O)c2ccc3c(c2)CC(C)N3C(=O)C2CCC2)cc1 (configuration not stated)	?	-10.7%	i	4.5	·	i
CO/N=C(\C)c1ccc(OCc2ccccc2)cc1	·	·	·	9.5	·	·
O=C(/C=C/c1ccc(Cl)cc1Cl)c1nc2ccccc2[nH]1	11.2µM*	-10.0%	i	-4.7	25.4%	i
CCN1CCN(S(=O)(=O)c2ccc(Cl)c(C(=O)N3CCN(c4ccccn4)CC3)c2)CC1	·	·	·	9.8	·	·
COC(=O)[C@@]12C[C@@H](CC(=O)NCc3ccccc3)C(=O)N(Cc3ccc4c(c3)OCO4)C1=CCC(C)(C)C2	20.3%	·	?	2.2	2.9%	i
CC1=CCC2C(C)(CC[C@H](O)C2(C)C)C1COc1ccc2ccc(=O)oc2c1 (some centres not stated)	·	·	·	3.1	·	·
CC[n+]1ccc(C[n+]2ccccc2)c2ccccc21	-5.7%	2.3%	i	-39.7*	-1.0%	i
N#Cc1c(N)[nH]c(=S)c(C#N)c1-c1ccccc1	24.2%	-2.3%	i	-1.3	1.5%	i
OC(c1cccc(Cl)c1)c1nc(-c2cc3ccccc3o2)cs1 (configuration not stated)	35.5µM*	·	i	-7.1	-43.9%	i
COc1ccc(NC(=O)C2Cc3c(-c4ccccc4Oc4ccccc4)ccnc3O2)cc1 (configuration not stated)	25.1µM*	·	i	-2.9	7.3%	i
CC1(C)Cc2c(c(N3CCOCC3)nc3snc(Br)c23)CO1	15.8µM*	2.3%	i	-1.2	3.7%	i
C=CCNC(=S)Nc1ccccc1F	·	·	·	5.7	·	·
O=C(NCC1CCCO1)c1cc2c([nH]c3ccccc32)c(-c2cccc(Br)c2)n1 (configuration not stated)	10µM*	-10.0%	?	0.7	15.7%	i
CC(C)c1ccc(NC(=O)C2Cc3c(-c4ccco4)ccnc3O2)cc1 (configuration not stated)	35.5µM*	·	i	-3.4	?	i
CC(C)c1ccc(NC(=O)C2Cc3c(-c4ccc5c(c4)OCO5)ccnc3O2)cc1 (configuration not stated)	35.5µM*	·	?	-4.4	-0.3%	i
CN(CC(=O)N(C)c1c(N)n(Cc2ccccc2)c(=O)[nH]c1=O)Cc1ccc(-c2ccccc2)cc1	·	·	·	1.3	·	·
Cc1ccc(CS(=O)(=O)c2cn(CC(=O)N(C)c3ccccc3)c3ccccc23)cc1	4.0%	8.0%	31.6µM*	-1.6	·	i
Cc1ccc(-c2cc(C(=O)Nc3cccc(CO)c3)c3ccccc3n2)cc1	·	·	·	3.8	·	·
